Common to all, as to test: DAPPL (digital affinity profiling via proximity ligation, sequencing); 10 mM Tris-HCl pH 7.5, 50 mM NaCl, 1 mM DTT, 4% glycerol, room temperature, 30 min; GST-TFs on glutathione beads, 16-mer random dsDNA library, 0.1% formaldehyde crosslink after washing; high values mean tight binding
Conditions in all cases: protein: recombinant; tags: N-terminal GST; dsDNA, one strand shown

The target of one experiment is T1, ERF (Homo sapiens, UniProt P50548 1-548).
T1 sequence: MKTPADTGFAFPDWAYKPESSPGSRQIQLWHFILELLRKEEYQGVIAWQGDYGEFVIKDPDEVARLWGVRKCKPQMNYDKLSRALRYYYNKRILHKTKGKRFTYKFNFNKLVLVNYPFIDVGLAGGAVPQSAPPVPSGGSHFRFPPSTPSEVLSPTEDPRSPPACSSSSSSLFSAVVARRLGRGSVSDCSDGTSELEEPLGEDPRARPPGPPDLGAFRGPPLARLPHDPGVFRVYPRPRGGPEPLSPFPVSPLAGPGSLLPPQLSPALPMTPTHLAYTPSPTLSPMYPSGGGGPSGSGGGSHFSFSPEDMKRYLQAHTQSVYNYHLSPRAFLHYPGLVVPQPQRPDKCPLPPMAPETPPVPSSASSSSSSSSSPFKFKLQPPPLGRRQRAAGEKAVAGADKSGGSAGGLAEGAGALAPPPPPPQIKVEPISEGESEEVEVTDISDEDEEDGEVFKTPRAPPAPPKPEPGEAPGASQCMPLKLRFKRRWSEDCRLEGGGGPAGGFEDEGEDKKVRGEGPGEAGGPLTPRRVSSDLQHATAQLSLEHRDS
The method, boiled down:
(§1)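 The binding signal reported is, for every hexamer, its read frequency for a factor over its read frequency for the tag-only sample. Reads came from pools of yeast-expressed, GST-fused human transcription factors on glutathione beads, barcoded with DNA and mixed with that sample, which were incubated with 200 nmole of a random double-stranded 16-mer DNA library in Tris/NaCl/DTT/glycerol buffer at room temperature for 30 min. After washing, the pools were crosslinked with 0.1% formaldehyde, proximity-ligated with BsaI/T4 ligase for 1 h at 37 °C, PCR-amplified and sequenced on an Illumina NextSeq500.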

The target of another experiment is T2, ETV3L (Homo sapiens, UniProt Q6ZN32 1-361).
T2 sequence: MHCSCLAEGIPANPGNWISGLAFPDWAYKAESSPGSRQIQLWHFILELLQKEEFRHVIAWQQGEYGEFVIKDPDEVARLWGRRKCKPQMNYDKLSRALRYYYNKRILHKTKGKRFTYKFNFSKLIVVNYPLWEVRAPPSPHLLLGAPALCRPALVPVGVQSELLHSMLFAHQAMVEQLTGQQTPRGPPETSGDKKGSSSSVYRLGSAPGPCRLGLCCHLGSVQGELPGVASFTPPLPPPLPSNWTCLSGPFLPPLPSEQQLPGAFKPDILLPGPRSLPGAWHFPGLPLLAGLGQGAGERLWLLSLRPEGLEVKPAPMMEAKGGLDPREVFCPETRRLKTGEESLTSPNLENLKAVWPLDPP
The method, boiled down:
as §1

The next experiment deals with T3, ETS2 (Homo sapiens, UniProt P15036 1-469).
T3 sequence: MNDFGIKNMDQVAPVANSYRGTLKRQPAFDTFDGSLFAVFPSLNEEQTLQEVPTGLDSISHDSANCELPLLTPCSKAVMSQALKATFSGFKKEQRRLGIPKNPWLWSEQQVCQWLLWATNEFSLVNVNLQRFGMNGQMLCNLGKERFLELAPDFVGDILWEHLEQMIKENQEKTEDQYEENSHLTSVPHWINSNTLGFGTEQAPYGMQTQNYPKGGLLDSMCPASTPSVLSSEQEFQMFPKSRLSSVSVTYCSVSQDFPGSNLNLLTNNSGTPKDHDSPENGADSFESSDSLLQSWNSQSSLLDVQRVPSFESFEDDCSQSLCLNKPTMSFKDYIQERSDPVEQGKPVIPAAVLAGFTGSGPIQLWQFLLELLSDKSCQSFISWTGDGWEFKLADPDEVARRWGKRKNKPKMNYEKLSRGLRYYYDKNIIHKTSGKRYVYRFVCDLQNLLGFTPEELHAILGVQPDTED
In a few lines: as §1

The target of the next experiment is T4, SPDEF (Homo sapiens, UniProt O95238 1-335).
T4 sequence: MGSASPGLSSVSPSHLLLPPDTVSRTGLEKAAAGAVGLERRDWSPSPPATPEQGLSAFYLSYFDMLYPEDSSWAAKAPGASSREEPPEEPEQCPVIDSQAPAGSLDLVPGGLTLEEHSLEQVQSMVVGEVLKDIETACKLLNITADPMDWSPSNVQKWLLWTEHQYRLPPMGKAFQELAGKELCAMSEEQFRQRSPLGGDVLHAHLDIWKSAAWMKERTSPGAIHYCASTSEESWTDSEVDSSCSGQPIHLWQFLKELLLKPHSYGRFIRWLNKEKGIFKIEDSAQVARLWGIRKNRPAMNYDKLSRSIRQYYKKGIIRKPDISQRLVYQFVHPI
The method, boiled down:
as §1

The target in another experiment is T5, ETV7 (Homo sapiens, UniProt Q9Y603 1-341).
T5 sequence: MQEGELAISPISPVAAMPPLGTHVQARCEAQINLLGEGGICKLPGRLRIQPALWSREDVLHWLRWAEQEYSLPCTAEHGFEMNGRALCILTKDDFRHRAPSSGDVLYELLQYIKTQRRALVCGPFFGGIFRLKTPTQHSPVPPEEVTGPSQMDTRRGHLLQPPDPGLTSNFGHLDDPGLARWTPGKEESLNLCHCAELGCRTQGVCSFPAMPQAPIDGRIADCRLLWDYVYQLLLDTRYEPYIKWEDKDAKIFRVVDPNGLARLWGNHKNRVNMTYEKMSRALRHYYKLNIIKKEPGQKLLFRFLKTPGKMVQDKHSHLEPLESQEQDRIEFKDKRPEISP
In a few lines: as §1

Another experiment concerns the target T6, ELF5 (Homo sapiens, UniProt Q9UKW6-2 1-255).
T6 sequence: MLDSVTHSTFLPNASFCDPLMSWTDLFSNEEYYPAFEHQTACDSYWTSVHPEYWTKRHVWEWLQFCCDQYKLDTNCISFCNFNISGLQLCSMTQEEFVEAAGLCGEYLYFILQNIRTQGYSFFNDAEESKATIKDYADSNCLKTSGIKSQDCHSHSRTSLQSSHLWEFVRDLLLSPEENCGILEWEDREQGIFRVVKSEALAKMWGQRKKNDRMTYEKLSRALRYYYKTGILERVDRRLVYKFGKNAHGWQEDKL
The method, boiled down:
as §1

The next experiment has as its target T7, ETV3 (Homo sapiens, UniProt P41162-2 1-143).
T7 sequence: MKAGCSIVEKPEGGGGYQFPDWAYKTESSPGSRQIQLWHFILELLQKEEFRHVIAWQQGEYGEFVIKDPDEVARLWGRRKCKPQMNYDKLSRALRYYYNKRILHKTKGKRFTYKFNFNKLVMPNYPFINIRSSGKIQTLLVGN
The method, boiled down:
as §1

A further experiment deals with ETV6 (Homo sapiens, UniProt P41212 1-452). The method, boiled down: as §1
Chain of ETV6 (P41212 whole entry): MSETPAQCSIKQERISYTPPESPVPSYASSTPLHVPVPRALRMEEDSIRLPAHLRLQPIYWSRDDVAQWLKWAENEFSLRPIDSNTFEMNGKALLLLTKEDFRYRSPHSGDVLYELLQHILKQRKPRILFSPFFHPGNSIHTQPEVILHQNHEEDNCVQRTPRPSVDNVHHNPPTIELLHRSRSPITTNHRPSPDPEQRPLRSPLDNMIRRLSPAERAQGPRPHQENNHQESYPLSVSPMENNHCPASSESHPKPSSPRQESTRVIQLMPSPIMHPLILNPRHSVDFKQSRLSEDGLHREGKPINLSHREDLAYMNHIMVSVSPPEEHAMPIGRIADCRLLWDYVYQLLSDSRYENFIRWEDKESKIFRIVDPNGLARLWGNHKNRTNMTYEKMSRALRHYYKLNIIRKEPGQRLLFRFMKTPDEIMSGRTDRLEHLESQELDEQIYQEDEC

Regarding GTATAT, the binding signal with ERF was 1.11 fold enrichment (6-mer frequency, TF over GST control); in the experiment with ETV3L, 1.16 fold enrichment (6-mer frequency, TF over GST control); with ETS2, 1.14 fold enrichment (6-mer frequency, TF over GST control); with SPDEF, 1.37 fold enrichment (6-mer frequency, TF over GST control); with ETV7 it was 1.13 fold enrichment (6-mer frequency, TF over GST control); in the experiment with ELF5, 1.15 fold enrichment (6-mer frequency, TF over GST control). Moreover, the binding signal with ETV3 was 1.25 fold enrichment (6-mer frequency, TF over GST control); with ETV6, 1.09 fold enrichment (6-mer frequency, TF over GST control).

For AAAGCA, the binding signal was 1.1 fold enrichment (6-mer frequency, TF over GST control) with ERF; 1.1 fold enrichment (6-mer frequency, TF over GST control) with ETV3L; 1.05 fold enrichment (6-mer frequency, TF over GST control) with ETS2; 1.06 fold enrichment (6-mer frequency, TF over GST control) in the experiment with SPDEF; 1.15 fold enrichment (6-mer frequency, TF over GST control) with ETV7; 1.07 fold enrichment (6-mer frequency, TF over GST control) with ELF5. Besides, the binding signal was 1.07 fold enrichment (6-mer frequency, TF over GST control) with ETV3 and 1.05 fold enrichment (6-mer frequency, TF over GST control) in the experiment with ETV6.

For GCTACT, the binding signal in the experiment with ERF is 1.52 fold enrichment (6-mer frequency, TF over GST control); with ETV3L it was 1.2 fold enrichment (6-mer frequency, TF over GST control); with ETS2 it was 1.39 fold enrichment (6-mer frequency, TF over GST control); with SPDEF, 1.27 fold enrichment (6-mer frequency, TF over GST control); in the experiment with ETV7, 1.33 fold enrichment (6-mer frequency, TF over GST control); in the experiment with ELF5 it was 1.2 fold enrichment (6-mer frequency, TF over GST control). Also, the binding signal with ETV3 is 1.19 fold enrichment (6-mer frequency, TF over GST control); with ETV6, 1.38 fold enrichment (6-mer frequency, TF over GST control).

Turning to CCTTGC, the binding signal with ERF was 1.43 fold enrichment (6-mer frequency, TF over GST control); with ETV3L, 1.42 fold enrichment (6-mer frequency, TF over GST control); with ETS2, 1.22 fold enrichment (6-mer frequency, TF over GST control); with SPDEF, 1.34 fold enrichment (6-mer frequency, TF over GST control); with ETV7 it was 1.41 fold enrichment (6-mer frequency, TF over GST control); with ELF5 it was 1.28 fold enrichment (6-mer frequency, TF over GST control). The binding signal with ETV3 is 1.35 fold enrichment (6-mer frequency, TF over GST control); with ETV6 it was 1.21 fold enrichment (6-mer frequency, TF over GST control).

On to TTATTT, for which the binding signal was 1.26 fold enrichment (6-mer frequency, TF over GST control) with ERF; 1.38 fold enrichment (6-mer frequency, TF over GST control) with ETV3L; 1.41 fold enrichment (6-mer frequency, TF over GST control) in the experiment with ETS2; 1.19 fold enrichment (6-mer frequency, TF over GST control) with SPDEF; 1.46 fold enrichment (6-mer frequency, TF over GST control) in the experiment with ETV7; 1.43 fold enrichment (6-mer frequency, TF over GST control) with ELF5. Moreover, the binding signal was 1.41 fold enrichment (6-mer frequency, TF over GST control) with ETV3 and 1.4 fold enrichment (6-mer frequency, TF over GST control) with ETV6.

GCTATT: the binding signal with ERF was 1.37 fold enrichment (6-mer frequency, TF over GST control); in the experiment with ETV3L, 1.34 fold enrichment (6-mer frequency, TF over GST control); in the experiment with ETS2, 1.25 fold enrichment (6-mer frequency, TF over GST control); in the experiment with SPDEF, 1.2 fold enrichment (6-mer frequency, TF over GST control); with ETV7, 1.34 fold enrichment (6-mer frequency, TF over GST control); in the experiment with ELF5, 1.33 fold enrichment (6-mer frequency, TF over GST control). Also, the binding signal in the experiment with ETV3 is 1.25 fold enrichment (6-mer frequency, TF over GST control); with ETV6, 1.35 fold enrichment (6-mer frequency, TF over GST control).

In the case of GAAATC, the binding signal with ERF is 1.31 fold enrichment (6-mer frequency, TF over GST control); with ETV3L, 1.42 fold enrichment (6-mer frequency, TF over GST control); with ETS2, 1.41 fold enrichment (6-mer frequency, TF over GST control); with SPDEF, 1.4 fold enrichment (6-mer frequency, TF over GST control); in the experiment with ETV7, 1.46 fold enrichment (6-mer frequency, TF over GST control); in the experiment with ELF5, 1.58 fold enrichment (6-mer frequency, TF over GST control). Besides, the binding signal with ETV3 was 1.42 fold enrichment (6-mer frequency, TF over GST control); with ETV6, 1.49 fold enrichment (6-mer frequency, TF over GST control).

These data come from paper PMC7862700, “An all-to-all approach to the identification of sequence-specific readers for epigenetic DNA modifications on cytosine”.
